Laboratory results: PubChem BioAssay (NCATS)
Records with an inconclusive call do not appear. Where a call stands in place of a potency, no number is given. Active and inactive are the calls of the source. Calls come from the whole dose curve; as a rule, active = well fitted cell-killing curve with a large enough effect; inconclusive = small, poorly fitted or top-dose-only effect; inactive = flat fitted curve, though single readings scatter.

Assay: Quantitative highthroughput screen to assess conditional lethalithy of P12 Ichikawa cells grown in Human Plasma-Like Medium with dialyzed fetal bovine serum (HPLM+ds) (AID 1963879); note: nearly all actives have a fitted effect of over 35% in size
Settings: ATP luminescence, 48 h; Potency: viability; series mostly up to 45.8 µM
Description: Assay Provider: Jason Cantor Ph.D.
Department of Biochemistry
University of Wisconsin-Madison, Madison, WI, USA
Chemical screening studies have identified drug sensitivities across hundreds of cancer cell lines but most putative therapeutics fail to translate. Discovery and development of drug candidates in models that more accurately reflect nutrient levels in human blood is a major challenge. Here we performed high-throughput screens in conventional versus Human Plasma-Like Medium (HPLM) to identify compounds that were "missed" when screening using the artificial culture condition. Sets of conditional anticancer compounds spanned phases of clinical development and included non-oncology drugs were assessed. […] We also traced conditional phenotypes for several chemotherapeutics to availability of HPLM-specific metabolites and confirmed others for compounds whose reported targets are encoded by nonessential genes. Our findings establish generalizable strategies for exploiting conditional lethality in HPLM to reveal therapeutic candidates and mechanisms of action in cancer cells.
Described herein are the results of each viability screens against three cell lines: NOMO1 (an acute myeloid leukemia cell line); P12-Ichikawa (a T-cell acute lymphoblastic leukemia); and SEM (a B-cell ALL). Each assay was screened using 3 different cell culture media: homemade human plasma-Like medium with 10% dialyzed fetal bovine serum (HPLM+ds); RPMI1640 with 10% untreated FBS and 5mM glucose (RPMI+s); and RPMI1640 with 10% dialyzed fetal bovine serum and 5 mM glucose (RPMI+ds).
PROTOCOL TABLE (as described by Inglese J, Shamu CE and Guy RK. 2007)
SEQUENCE No. (e.g., 1, 2, 3, etc.); […] (e.g., Cells, Incubation, Reagent, etc.); VALUE and DESCRIPTION.
1; Cells; 5 uL; white, solid bottom 1536-well Greiner assay plate.
2; Compounds; 23 nL; Kalypsis pin tool (Wako USA) equipped with a 1536-well pin head to transfer to the assay plates.
3; Incubation; 48 hours; 37C incubation.
4; Reagent; 3 uL; CellTiter Glo (Promega).
5; Incubation; 5 min, room temperature
6; Detection; Luminescence, Viewlux PerkinElmer.
NOTES (numbers refer to Sequence numbers above)
1. Briefly, 5 ul of cell reagent was dispensed using a Multidrop Combi Dispenser. The NOMO1 and SEM cells were plated at 500 cells/well and the P12-Ichikawa line at 1000 cells/well.
2. After seeding the cells, 23 nL of MIPE 4.1 library compounds (in DMSO) were added to each plate using a Kalypsys 1536 Pintool dispenser. Bortezomib at final concentration of […] and DMSO were added to each plate as positive and negative controls respectively. For each screen, MIPE 4.1 compounds were added over an eleven-point concentration range […] in 3-fold dilutions.
3. Each plate was covered with a stainless steel gasketed lid to prevent evaporation and incubated for 48 hour at 37C, 95% relative humidity, and 5% CO2.
4-5. Three microliter CellTilter-GloTM luminescent substrate mix (Promega) reagent was added to the assay plate and incubated at room temperature for 5 min.
6. The luminescence signal was measured using a ViewLux (PerkinElmer) multiplate reader with a 2 second exposure time per plate. Data for each compound were normalized as percent viability such that measurements for DMSO and the empty well controls in each plate were defined as 100% and 0%, respectively.
Potency is the fitted concentration of half-maximal effect.

Compound | Potency
CCN(CC)CC#CCOC(=O)C(O)(c1ccccc1)C1CCCCC1 (stereo not given) | inactive
Cc1ncc([N+](=O)[O-])n1CCO | inactive
CC(=O)N1CCN(c2ccc(OCc3nn(C)c(C)c3-c3cccc4c(CCCOc5cccc6ccccc56)c(C(=O)O)n(Cc5cccnc5)c34)cc2)CC1 | 10500 nM (active)
NC(=O)c1ccc(N(C(N)=O)c2c(F)cccc2F)nc1-c1ccc(F)cc1F | inactive
COc1cc2ncn(-c3cc(OCc4ccccc4C(F)(F)F)c(C(N)=O)s3)c2cc1OC | 1320 nM (active)
O=c1cc(-c2ccccc2)oc2cc(O)c(O)c(O)c12 | 5900 nM (active)
Cn1cc(C=CC(=O)c2cccc(F)c2)cc1C=CC(=O)NO | inactive
O=C(NCCO[N+](=O)[O-])c1cccnc1 | inactive
O=C(/C=C\n1cnc(-c2cc(C(F)(F)F)cc(C(F)(F)F)c2)n1)NNc1cnccn1 | 588 nM (active)
CN1C(=O)C(Cc2c[nH]c3ccccc23)NC1=S (stereo not given) | inactive
O=C(C=CC=Cc1ccc2c(c1)OCO2)N1CCCCC1 | inactive
NCCc1cnc[nH]1 | inactive
COc1cc2c(Nc3ccc(Cl)c(Cl)c3F)ncnc2cc1OCC1C[C@@H]2CN(C)C[C@H]2C1 | 11800 nM (active)
C[C@H](NCc1ccc(OCc2cccc(F)c2)cc1)C(N)=O | 23500 nM (active)
CC1(C)OC2=C(C(=O)c3ccccc3C2=O)[C@H](NCc2ccccc2)[C@H]1O | 14800 nM (active)
CC(C)N(C[C@H]1O[C@@H](n2cnc3c(N)ncnc32)[C@H](O)[C@@H]1O)C1CC(CCc2nc3ccc(C(C)(C)C)cc3[nH]2)C1 (stereo not given in full) | 1050 nM (active)
COc1cccc(-c2ccc(NC(=O)C3=C(C(=O)O)CCC3)c(F)c2)c1 | 16600 nM (active)
COC(=O)C1C2CC3c4[nH]c5cc(OC)ccc5c4CCN3CC2CC(OC(=O)c2cc(OC)c(OC)c(OC)c2)C1OC (stereo not given) | inactive
CCOc1cc(N2CCC(O)CC2)ccc1Nc1ncc2c(n1)N(C)c1ccccc1C(=O)N2C | 2090 nM (active)
CCCCN1CCC(CNC(=O)c2c3n(c4ccccc24)CCCO3)CC1 | 18700 nM (active)

Compound | Potency
O=C(c1ccccc1)c1ccc2n1CCC2C(=O)O (stereo not given) | 2350 nM (active)
CN[C@@H]1C[C@H]2O[C@@](C)([C@H]1OC)n1c3ccccc3c3c4c(c5c6ccccc6n2c5c31)C(=O)N[C@H]4O | 743 nM (active)
CN[C@@H](C)[C@H]1[C@H](O)C[C@@]2(C)[C@@H]3CC[C@H]4C(C)(C)[C@@H](NC)CC[C@@]45C[C@@]35CC[C@]12C | inactive
CC1CNc2c(cccc2S(=O)(=O)N[C@@H](CCCN=C(N)N)C(=O)N2CC[C@@H](C)C[C@@H]2C(=O)O)C1 (stereo not given in full) | inactive
COc1ccc(-c2coc3cc(O)ccc3c2=O)cc1 | inactive
CCC(C)(Oc1ccc(C2(c3ccc(OC(C)(CC)C(=O)O)cc3)CCCCC2)cc1)C(=O)O (stereo not given) | inactive
CCn1c(-c2nonc2N)nc2c(C#CC(C)(C)O)ncc(OC[C@H]3CCCNC3)c21 | 52.6 nM (active)
C[C@H]1O[C@@H](n2cc(F)c(=O)[nH]c2=O)[C@H](O)[C@H]1O | inactive
COC(=O)Nc1nc2ccc(C(=O)c3ccccc3)cc2[nH]1 | 1050 nM (active)
CC(C)(C)C(=O)OCOP(=O)(COCCn1cnc2c(N)ncnc21)OCOC(=O)C(C)(C)C | 526 nM (active)
Cc1cnc(Nc2ccc(N3CCN(C)CC3)cc2)nc1Nc1cccc(S(=O)(=O)NC(C)(C)C)c1 | 11800 nM (active)
COC(=O)C1=C(C)NC(C)=C(C(=O)OCCCN2CCC(c3ccccc3)(c3ccccc3)CC2)C1c1cccc([N+](=O)[O-])c1 (stereo not given) | inactive
CC(C)(O)[C@H]1CC[C@@](C)([C@H]2[C@@H](O)C[C@@]3(C)[C@@H]4C[C@H](O[C@@H]5O[C@H](CO)[C@@H](O)[C@H](O)[C@@H]5O)[C@H]5C(C)(C)[C@@H](O[C@@H]6OC[C@@H](O)[C@H](O)[C@@H]6O)CC[C@@]56C[C@@]46CC[C@]23C)O1 | inactive
Nc1ccn([C@@H]2CS[C@H](CO)O2)c(=O)n1 | inactive
CS(=O)(=O)c1ccc(-c2cnc(N)c(C(=O)Nc3ccccc3)n2)cc1 | inactive
CN(C)c1ccc(C(=O)NCCCCCCC(=O)NO)cc1 | 1480 nM (active)
COc1ccc(COc2cc3oc(=O)c4cc(C(C)O)ccc4c3cc2OC)cc1 (stereo not given) | inactive
NC1=N[C@H]2[C@H](CS[C@H]2CCCCC(=O)O)N1 | inactive
O=C(O)C=Cc1ccc(O)c(O)c1 | 26400 nM (active)
CC(C)(C)COc1ccc(-n2cc(C(=O)O)cn2)cc1C#N | inactive
